Several values for one entry are separate records, joined by “and”; a condition that tells them apart may be missing. Equal values may be shown once. Among all 5,500 compounds or so, about 2,000 (36%) were called active. Inconclusive results (about 18%) are left out. Rule as the data show it: active = normalized growth mostly below about 0.91 (no sharp cut-off); inconclusive = no clear call, values can overlap the other calls; inactive = mostly above about 0.92. The list shows a part of the results.
Test: chemical genetic growth profiling, strain panel (AID 1159580);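 also: tested at 20 µM; growth read once vehicle control cultures reached saturation at 30 °C; 1 = growth at the plate median or of vehicle wells; lower values mean less growth of the strain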
Details: S. cerevisiae deletion strains, growth OD

Measured: normalized growth

COc1cc(O)ccc1C(C)=O
inactive: locus YAL013W, strain DEP1, stronger effect = lower value 0.99 | locus YAL021C, strain ccr4, stronger effect = lower value 1.02 | locus YAL026C, strain drs2, stronger effect = lower value 1.02 | locus YAL030W, strain snc1, stronger effect = lower value 1.01 | locus YBL061C, strain skt5, stronger effect = lower value 1.02 | locus YBR009C, strain hhf1, stronger effect = lower value 1.02 | locus YBR021W, strain FUR4, stronger effect = lower value 1.05 | locus YBR023C, strain chs3, stronger effect = lower value 1.04 | locus YBR171W, strain sec66, stronger effect = lower value 1.01 | locus YBR229C, strain ROT2, stronger effect = lower value 0.958 | locus YBR231C, strain swc5, stronger effect = lower value 1 | locus YBR279W, strain paf1, stronger effect = lower value 1 | locus YCL011C, strain gbp2, stronger effect = lower value 1.03 | locus YCL016C, strain dcc1, stronger effect = lower value 1.03 | locus YCL029C, strain bik1, stronger effect = lower value 0.973 | locus YCL061C, strain MRC1, stronger effect = lower value 1.02 | locus YCL069W, strain vba3, stronger effect = lower value 1.01 | locus YCR088W, strain abp1, stronger effect = lower value 1.02 | locus YDL005C, strain med2, stronger effect = lower value 1.01 | locus YDL035C, strain GPR1, stronger effect = lower value 0.979 | locus YDL040C, strain nat1, stronger effect = lower value 1.01 | locus YDL074C, strain BRE1, stronger effect = lower value 1.03 | locus YDL101C, strain DUN1, stronger effect = lower value 0.974 | locus YDL134C, strain PPH21, stronger effect = lower value 0.977 | locus YDL185W, strain tfp1, stronger effect = lower value 0.97 | locus YDL192W, strain arf1, stronger effect = lower value 0.992 | locus YDR001C, strain nth1, stronger effect = lower value 1.02 | locus YDR069C, strain doa4, stronger effect = lower value 1.02 | locus YDR101C, strain arx1, stronger effect = lower value 1.03 | locus YDR137W, strain rgp1, stronger effect = lower value 1.05 | locus YDR150W, strain NUM1, stronger effect = lower value 0.981 | locus YDR159W, strain sac3, stronger effect = lower value 1.03 | locus YDR162C, strain NBP2, stronger effect = lower value 0.939 | locus YDR195W, strain ref2 1 | locus YDR297W, strain sur2, stronger effect = lower value 1.02 | locus YDR318W, strain mcm21, stronger effect = lower value 0.965 | locus YDR334W, strain swr1, stronger effect = lower value 1.02 | locus YDR335W, strain msn5, stronger effect = lower value 1.01 | locus YDR388W, stronger effect = lower value 0.949 | locus YDR392W, strain spt3, stronger effect = lower value 0.95 | locus YDR502C, strain sam2, stronger effect = lower value 1.02 | locus YEL003W, strain gim4, stronger effect = lower value 1.01 | locus YEL037C, strain rad23, stronger effect = lower value 1.02 | locus YEL061C, strain CIN8 (second series), stronger effect = lower value 1.02 | locus YEL061C, strain CIN8, stronger effect = lower value 0.982 | locus YER015W, strain faa2, stronger effect = lower value 1.03 | locus YER016W, strain bim1, stronger effect = lower value 1.02 | locus YER110C, stronger effect = lower value 0.979 | locus YER111C, strain swi4, stronger effect = lower value 1.02 | locus YER155C, strain BEM2 (second series), stronger effect = lower value 1.02 | locus YER155C, strain BEM2, stronger effect = lower value 0.989 | locus YER167W, strain BCK2, stronger effect = lower value 0.979 | locus YFR010W, strain ubp6, stronger effect = lower value 1.02 | locus YGL078C, strain dbp3, stronger effect = lower value 0.989 | locus YGL086W, strain mad1, stronger effect = lower value 1.02 | locus YGL167C, strain pmr1, stronger effect = lower value 1.02 | locus YGL173C, strain kem1, stronger effect = lower value 1.03 | locus YGL227W, strain vid30, stronger effect = lower value 1.02 | locus YGL240W, strain doc1, stronger effect = lower value 1.01 | locus YGL248W, strain PDE1, stronger effect = lower value 0.952 | locus YGL253W, strain hxk2, stronger effect = lower value 1.02 | locus YGR078C, strain PAC10, stronger effect = lower value 0.952 | locus YGR135W, strain pre9, stronger effect = lower value 0.962 | locus YGR229C, strain SMI1, stronger effect = lower value 1 | locus YGR252W, strain gcn5, stronger effect = lower value 0.961 | locus YHR013C, strain ard1, stronger effect = lower value 1.03 | locus YHR027C, strain rpn1, stronger effect = lower value 1.02 | locus YHR030C, strain SLT2, stronger effect = lower value 0.998 and 1.02 | locus YHR079C, strain IRE1 (second series), stronger effect = lower value 0.99 | locus YHR079C, strain IRE1, stronger effect = lower value 1.01 | locus YHR094C, strain hxt1, stronger effect = lower value 0.973 | locus YHR129C, strain ARP1, stronger effect = lower value 0.987 | locus YHR142W, strain chs7, stronger effect = lower value 1.04 | locus YHR200W, strain rpn10, stronger effect = lower value 0.982 | locus YIL066C, strain RNR3, stronger effect = lower value 0.985 | locus YIL073C, strain SPO22, stronger effect = lower value 0.955 | locus YIL125W, strain kgd1, stronger effect = lower value 0.981 | locus YIR030C, strain dcg1, stronger effect = lower value 0.987 | locus YJL092W, strain hpr5, stronger effect = lower value 1.02 | locus YJL095W, strain BCK1 (second series), stronger effect = lower value 1.02 | locus YJL095W, strain BCK1, stronger effect = lower value 0.942 and 1.02 | locus YJL115W, strain asf1, stronger effect = lower value 1.02 | locus YJL129C, strain trk1, stronger effect = lower value 1.04 | locus YJL134W, strain LCB3, stronger effect = lower value 0.989 | locus YJL154C, strain vps35, stronger effect = lower value 1.02 | locus YJL164C, strain tpk1, stronger effect = lower value 1.03 | locus YJL166W, strain qcr8, stronger effect = lower value 1.01 | locus YJL168C, strain set2, stronger effect = lower value 1.01 | locus YJL187C, strain SWE1 (second series), stronger effect = lower value 0.974 | locus YJL187C, strain SWE1, stronger effect = lower value 1.01

Source: PubChem BioAssay AID1159580 (chemical genetic matrix, 2015)
